Screening data: PubChem, National Center for Advancing Translational Sciences (NCATS)
Sampled rows, rich in hits. Any-hit rate of the full collection: about 19%.
DT40 TDP1 no CPT: qHTS for Inhibitors of human tyrosyl-DNA phosphodiesterase 1 (TDP1): qHTS in cells in absence of CPT; DT40 Tdp1-/- hTDP1 cells, no CPT, ATP luminescence, 48 h; Potency, µM (top dose mostly 46.2 µM), without a hit: top-dose activity change, negative = growth inhibition, usual class: inhibitors; 15% of 420,000 active; AID 686978, 2013; note: potency is the fitted concentration of half-maximal effect; % is set by controls: 0 for no effect and ±100 for the full control effect; nearly all actives have a fitted effect of over 55% in size
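No-CPT arm: Tdp1-/-;hTDP1 DT40 cells (400/well) plus compounds, incubated ≥48 hr at 37 °C. Readout CellTiter-Glo luminescence.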
MCF10A rereplic: DNA re-replication induction in MCF 10a cells | MCF 10A DNA re-replication, Hoechst nuclear intensity, 48 h | 2.9% of 350,000 active | Potency, µM (doses to about 46.1 µM), without a hit: at the top dose activity, positive = re-replication, hits mostly activators; note: potency is the fitted concentration of half-maximal effect; % of control where 0% means no effect; nearly all actives have a fitted effect of over 50% in size
Chronic BCR inh: chronic active BCR signaling inhibition. ABC-DLBCL IkBa-CBG/CBR reporter, luminescence ratio, 4 h. Potency, µM (series often up to 46.1 µM), for the others: at the highest dose activity change, negative = inhibition, hits mostly inhibitors. 0.05% of 340,000 active; active = well fitted inhibition curve with a large enough effect in the signal ratio, with a control signal flat, not every such curve was filed as active; inconclusive = small, poorly fitted or top-dose-only effect, or effect the other way, or a change in a side signal; the % refers to the signal ratio;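 note: potency is the fitted concentration of half-maximal effect; plate controls were basal doxycycline-induced cells for no effect and cells given 10 µM MG132 for full effect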
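Compounds up to 46 uM were incubated four hours with TMD8 cells whose green CBG68 luciferase is fused to IkappaBalpha; red CBR luminescence normalised the signal, and concentration-effect curves were fitted to fusion, red and ratio data.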
SW480 rerep: induces DNA re-replication in SW480 colon adenocarcinoma cells; SW480 DNA re-replication, Hoechst DNA content imaging, 48 h; 1.8% of 340,000 active; Potency, µM (top dose mostly 46.1 µM), for the others: top-dose re-replication activation, most hits filed as activators; AID 624297; note: potency is the fitted concentration of half-maximal effect; % of control where 0% means no effect; nearly all actives have a fitted effect of over 55% in size
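Cells (250 per well) received 23 nL compound or DMSO by pin tool and were kept 48 hr at 37 C, 5% CO2. Nuclei were then stained with Hoechst for 40 min and scanned for DNA content.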
DT40 TDP1 CPT: DT40-hTDP1 cell growth loss with CPT; chicken DT40 Tdp1-/-;hTDP1 cells + 20 nM CPT, ATP luminescence, 48 h; Potency, µM (top dose mostly 46.2 µM), inactives show at the top dose activity change, negative = growth inhibition, usual class: inhibitors; 12% of 420,000 active; note: potency is the fitted concentration of half-maximal effect; % is set by controls: 0 for no effect and ±100 for the full control effect; nearly all actives have a fitted effect of over 55% in size
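Chicken DT40 Tdp1-/- cells complemented with human TDP1, 400 cells/well, exposed to compounds plus 20 nM camptothecin for at least 48 h at 37 C; viability read as ATP content by CellTiter-Glo luminescence.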
IL-1B inflam inh: blocks inflammasome-driven IL-1 beta release. 4.7% of 360,000 active. THP-1 LPS/ATP IL-1B secretion, AlphaLISA, 16 h; active compounds read low. AID 743279. activity change, % at 57.5 µM; in the data active = activity change below about -50%; inconclusive = mostly about -30% to -49%; note: % is set by controls: 0 for no effect and ±100 for the full control effect
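Secreted IL-1B measured by AlphaLISA bead assay after 16 h compound exposure of THP-1 cells; compounds (final up to 57.5 uM) added 1 h before LPS (250 ng/mL) and ATP (1.25 mM) stimulation; lower signal means less secretion.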
Starred values were filed as active, the others as inactive; ? = inconclusive; . = no result given; [ ] = another dose, or the depositor's remark. Unless noted, calls come from the whole dose curve; as a rule, active = well fitted curve in the direction sought with a large enough effect; inconclusive = small, poorly fitted or top-dose-only effect, or another doubt; inactive = no such curve, though single readings can be large; an effect the other way counts as inactive or inconclusive.

SMILES	DT40 TDP1 no CPT	MCF10A rereplic	Chronic BCR inh	SW480 rerep	DT40 TDP1 CPT	IL-1B inflam inh
CC(C)Cn1c(N)c(C(=O)COC(=O)CC23CC4CC(CC(C4)C2)C3)c(=O)n(C)c1=O	7.31µM*	11.6µM*	4.5%	1.9%	7.31µM*	?
CCOc1ccc2nc(NC(=O)C3CCN(S(=O)(=O)c4cnc[nH]4)CC3)sc2c1	-26.1%	-12.1%	-19.0%	-0.3%	-18.6%	-7.5
CCC(C(=O)NCCCN1CCOCC1)n1c2ccccc2c2nc(=O)cc(C)n21 (centres undefined)	5.6%	1.4%	1.8%	-1.1%	3.0%	5.0
CCCS(=O)(=O)NC(=O)C1(C)CCN(C(=O)Cc2cccc(OC)c2)C1 (centres undefined)	-3.1%	.	.	.	3.1%	0.0
CN(C)c1ccc(/C=C/c2c(F)cnc3ccccc23)cc1	3.16µM*	.	.	.	7.94µM*	.
Cn1ncc(Cl)c1C(=O)Nc1nc2ccc(Cl)cc2s1	23.1µM*	6.6%	?	-1.6%	16.4µM*	16.9
O=C(O)COc1ccc2c(-c3ccccc3)cc(=O)oc2c1	-2.4%	-1.6%	7.7%	-1.0%	-0.7%	9.6
CCc1ccc(NS(=O)(=O)c2c(C(=O)N3CCOCC3)c(C)n(C)c2C)cc1	5.6%	0.4%	-8.3%	3.8%	-3.0%	10.6
O=C(NCc1ccc(F)cc1)C1CCCN(C(=O)NCc2ccccc2)C1 (centres undefined)	-16.6%	-0.9%	?	0.7%	9.9%	2.3
O=C(/C=C/c1ccccc1)NC(=S)Nc1ccccc1C(=O)NC1CCCCC1	?	13.8%	-3.4%	13.5%	?	-8.9
C=CCNc1nnc(Cc2ccc(C(C)C)cc2)c(=O)[nH]1	3.26µM*	?	-3.3%	?	7.31µM*	5.9
CC1=C(C(=O)N2CCOCC2)CC(CC(=O)NCc2cccc3ccccc23)C(=O)N1Cc1ccccc1 (centres undefined)	?	.	.	.	?	14.6
O=C(NC(=S)N1CCN(c2nc(-c3ccccc3)cs2)CC1)c1cncc(Br)c1	?	20.6µM*	?	16.4µM*	10.3µM*	51.3
O=[N+]([O-])c1ccc(N2CCNCC2)cc1Sc1nc2ccccc2[nH]1	23.1µM*	3.5%	-17.2%	16.4µM*	?	-13.2
CCS(=O)(=O)NCc1ccc2[nH]c3c(c2c1)CCCC3	.	.	5.0%	.	.	.
c1ccc(Cn2c[n+](Cc3ccccc3)c3ccccc32)cc1	2.91µM*	1.1%	2.6%	-1.2%	3.26µM*	-3.7
c1ccc(-c2ccccc2OCCCCN2CCCCCC2)cc1	?	18.1%	?	?	18.4µM*	-22.3
O=C(CCl)NCc1cc(-c2ccc(Cl)cc2)no1	18.4µM*	?	?	?	10.3µM*	-75.1*
CCN(Cc1ccccc1)C(=O)CN(c1ccc(OC)cc1)S(=O)(=O)c1c(C)nn(C)c1C	?	.	.	.	3.9%	.
COC(=O)C1=C(C(=O)OC)SC(=C2C(=S)C(C)(C)N(C(=O)CC(C)C)c3ccccc32)S1	?	3.1%	14.5%	-8.5%	25.9µM*	?
CN(c1ccccc1)S(=O)(=O)c1cccc(NC(=O)C2=NN(c3ccccc3)C(=O)CC2)c1	13µM*	8.9%	-4.0%	?	?	25.3
COc1ccc2nc(NC(=O)C3CCCN(S(=O)(=O)c4cccs4)C3)sc2c1 (centres undefined)	18.4µM*	-1.3%	?	8.8%	?	-58.7*
COc1ccc(CCNC(=O)CCCn2c(=S)[nH]c3ccsc3c2=O)cc1OC	?	.	.	.	-0.7%	-9.5
COc1ccc(S(=O)(=O)NC(C(=O)OCC(=O)Nc2ccc(N3CCOCC3)cc2)C(C)C)cc1 (centres undefined)	?	9.8%	.	-3.1%	-23.7%	17.1
CCN(CC)CCn1c(NCc2ccc3c(c2)OCO3)nc2ccccc21	16.4µM*	1.3%	?	-6.8%	13µM*	-15.7
SMILES	DT40 TDP1 no CPT	MCF10A rereplic	Chronic BCR inh	SW480 rerep	DT40 TDP1 CPT	IL-1B inflam inh
CC(C)Cn1nc(NC(=O)c2cccs2)c2cc3ccccc3nc21	8.2µM*	?	?	16.4µM*	?	-0.4
O=C(Nc1cc(S(=O)(=O)N2CCCC2)ccc1Cl)c1cc(F)c(F)c(F)c1F	-29.8%	?	9.6%	24.0%	-21.4%	-99.2*
COc1ccc(-n2c(NCCN(C)C)nc3sc4c(c3c2=O)CCCCC4)cc1	16.4µM*	?	22.7%	?	?	-4.9
Cc1onc(-c2ccccc2)c1C(=O)NC1CC1	-9.0%	-18.7%	-15.0%	-45.9%	7.1%	7.4
O=C(Nc1ccc(NC(=O)C23CC4CC(CC(C4)C2)C3)cc1)c1cc(F)c(F)cc1Cl	13µM*	1.6%	0.0%	3.8%	?	2.8
Cc1cc[n+](C2=C([O-])c3ccccc3C(=O)/C2=N\S(=O)(=O)c2cccs2)cc1C	?	20.6µM*	?	?	?	53.7
CC(C)Oc1cccc(C(=O)Nc2ccc3oc(-c4ccccc4)nc3c2)c1	20.6µM*	.	?	.	?	.
Cc1ccc(S(=O)(=O)N2CCN(c3nc(-c4cccs4)nc4ccccc34)CC2)cc1	11.2µM*	.	.	.	?	.
COc1cc(SC)ccc1C(=O)Nc1cccc(S(=O)(=O)NC2=NCCCCC2)c1	?	16.9%	?	8.7%	20.6µM*	-13.0
COc1ccc(CCCNC(=O)C2(C)Cc3c(-c4ccc(C(N)=O)cc4)ccnc3O2)cc1 (centres undefined)	?	.	.	.	?	-18.3
Cc1ncc2c(c1CNS(=O)(=O)N(C)C)CCN(C(=O)c1c(F)cccc1F)C2	-10.1%	.	.	.	6.3%[9.04 µM]	.
Cc1nc2ccc(NC(=O)CCS(=O)(=O)c3ccc(Cl)cc3)cc2s1	14.6µM*	9.6%	?	1.8%	11.6µM*	64.8
CCOC(=O)c1[nH]c(C)c(C(=O)OCC(=O)NCc2ccc(OC)c(OC)c2)c1C	?	-12.8%	2.2%	-4.9%	?	12.0
O=C(Cc1ccccc1)NCc1ccc(-n2cccc2)cc1	3.66µM*	10.3µM*	-3.6%	6.51µM*	3.26µM*	26.1
CCc1ccc2[nH]c(=O)c(CN(CCN(CC)CC)C(=S)NCc3ccco3)cc2c1	?	6.3%	?	-31.1%	?	-63.7*
Cc1ccc(S(=O)(=O)N2CCC(=O)N(CCOCc3ccc(Cl)cc3)CC2)cc1	16.4µM*	17.1%	-13.5%	-4.3%	11.6µM*	-15.7
